TDP1 cell noCPT: qHTS for Inhibitors of human tyrosyl-DNA phosphodiesterase 1 (TDP1): qHTS in cells in absence of CPT; DT40 Tdp1-/- hTDP1 cells, no CPT, ATP luminescence, 48 h; Potency, µM (highest dose often 46.2 µM), for inactives: top-dose activity change, negative = growth inhibition, hits mostly inhibitors; hit rate 15% among 420,000; further: potency means the concentration at half of the fitted maximal effect; nearly all actives have a fitted effect of over 55% in size
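Compound effects on proliferation are scored in DT40 Tdp1-/-;hTDP1 cells in the absence of CPT. ATP levels (CellTiter-Glo luminescence) are recorded after a ≥48 hr, 37 °C incubation.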
TDP1 cell CPT: qHTS for Inhibitors of human tyrosyl-DNA phosphodiesterase 1 (TDP1): qHTS in cells in presence of CPT; chicken DT40 Tdp1-/-;hTDP1 cells + 20 nM CPT, ATP luminescence, 48 h; Potency, µM (highest dose often 46.2 µM), for the others: top-dose activity change, negative = growth inhibition, usual class: inhibitors; hit rate 12% among 420,000; AID 686979, 2013; further: potency means the concentration at half of the fitted maximal effect; nearly all actives have a fitted effect of over 55% in size
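Chicken DT40 Tdp1-/- cells complemented with human TDP1, 400 cells/well, exposed to compounds plus 20 nM camptothecin for at least 48 h at 37 C; viability read as ATP content by CellTiter-Glo luminescence.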
HT1080NT lethal: qHTS for induction of synthetic lethality in tumor cells producing 2HG: qHTS for the HT-1080-NT fibrosarcoma cell line; HT-1080-NT fibrosarcoma viability, CellTiter-Glo ATP luminescence, 48 h; hit rate 1.6% among 360,000; AID 686970, 2013; Potency, µM (series often up to 46.1 µM), for inactives: at the highest dose activity, negative = less viability, hits mostly cytotoxic;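 further: NT is the 2HG producing partner of a matched IDH1 knockdown line; potency means the concentration at half of the fitted maximal effect; 0% = DMSO-treated cells and -100% = media-only wells without cells; nearly all actives have a fitted effect of over 55% in size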
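A 48-hour cytotoxicity screen used HT-1080-NT cells plated 2 hours before compound delivery. ATP-based CellTiter-Glo luminescence measured viability, normalized to DMSO and no-cell controls.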
IL-1B inflam inh: qHTS for Inhibitors of Inflammasome Signaling: IL-1-beta AlphaLISA Primary Screen. activity change, % at 57.5 µM. AID 743279, 2014. THP-1 LPS/ATP IL-1B secretion, AlphaLISA, 16 h; stronger effect = lower value. hit rate 4.7% among 360,000; in the data active means activity change below about -50%; inconclusive means mostly about -30% to -49%
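Secreted IL-1B measured by AlphaLISA bead assay after 16 h compound exposure of THP-1 cells; compounds (final up to 57.5 uM) added 1 h before LPS (250 ng/mL) and ATP (1.25 mM) stimulation; lower signal means less secretion.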
HT1080 IDH1KD tx: qHTS for induction of synthetic lethality in tumor cells producing 2HG: qHTS for the HT-1080-IDH1KD cell line | HT-1080 IDH1 knockdown viability, ATP luminescence, 48 h | Potency, µM (top dose mostly 46.1 µM), for inactives: at the top dose activity, negative = toxicity, actives largely listed as cytotoxic | hit rate 2% among 360,000;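 further: potency means the concentration at half of the fitted maximal effect; 0% = DMSO wells and -100% = cell-free medium wells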
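IDH1KD HT-1080 cells, 750/well, RPMI + 5% FBS; compound pinned after 2 h settling; 48 h, 37 °C; CellTiter-Glo luminescence; % activity normalised to DMSO and no-cell wells; curves fitted, classed by r2 and efficacy.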
12-LOX inh: Primary qHTS assay for inhibitors of human arachidonate 12S-lipoxygenase (ALOX12): Round 2 | Polyunsaturated fatty acid lipoxygenase ALOX12 (Homo sapiens), P18054 | purified 12hLO, xylenol orange hydroperoxide absorbance | Potency, µM (titrated, usually from 108 µM), without a hit: top-dose activity change, negative = inhibition, most hits filed as inhibitors | hit rate 1.1% among 580,000 | AID 1671190, 2021; further: potency means the concentration at half of the fitted maximal effect
Target sequence (P18054 whole entry, looked up): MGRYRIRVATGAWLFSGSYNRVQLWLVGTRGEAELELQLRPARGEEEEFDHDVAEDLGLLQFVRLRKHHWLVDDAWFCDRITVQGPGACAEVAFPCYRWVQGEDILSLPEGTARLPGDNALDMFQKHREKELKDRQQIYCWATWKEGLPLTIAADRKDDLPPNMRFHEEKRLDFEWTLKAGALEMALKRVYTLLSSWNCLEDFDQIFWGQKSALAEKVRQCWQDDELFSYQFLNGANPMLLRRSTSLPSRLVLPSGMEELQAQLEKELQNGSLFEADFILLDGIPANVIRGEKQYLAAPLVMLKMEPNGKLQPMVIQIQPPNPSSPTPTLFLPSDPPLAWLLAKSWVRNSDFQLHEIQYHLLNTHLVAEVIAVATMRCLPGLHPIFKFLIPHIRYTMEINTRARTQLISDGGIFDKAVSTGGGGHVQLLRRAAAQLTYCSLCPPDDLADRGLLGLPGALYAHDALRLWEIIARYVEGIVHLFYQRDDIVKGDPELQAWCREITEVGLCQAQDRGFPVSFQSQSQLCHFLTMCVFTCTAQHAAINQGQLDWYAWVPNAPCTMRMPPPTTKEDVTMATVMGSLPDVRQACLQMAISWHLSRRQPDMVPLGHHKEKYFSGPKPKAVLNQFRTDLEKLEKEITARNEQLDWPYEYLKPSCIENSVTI
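Purified human 12hLO at 150 nM in 25 mM Hepes, 0.01% Triton X-100, pH 7.0, preincubated 15 min at room temperature with compound. Reaction started with 40 uM arachidonic acid, 30 min at room temperature. Hydroperoxide measured by Fe-xylenol orange, 573/405 nm absorbance ratio.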
Active calls of the source: *; ? = inconclusive; · = no result shown; [ ] = another dose, or the depositor's remark. This excerpt belongs to a sample that is enriched for hits. Unless noted, the call rests on the fitted dose curve; in most records, active means well fitted curve in the direction sought with a large enough effect; inconclusive means small, poorly fitted or top-dose-only effect, or another doubt; inactive means no such curve, though single readings can be large; an effect the other way counts as inactive or inconclusive. Unless noted, on the % scale 0 is the no-effect control and ±100 the full control effect.

SMILES	TDP1 cell noCPT	TDP1 cell CPT	HT1080NT lethal	IL-1B inflam inh	HT1080 IDH1KD tx	12-LOX inh
COc1ccc(/C=N/NC(=O)c2sccc2OCc2ccc(F)cc2)cc1OC	23µM*	16µM*	-6%	10	1%	46%
O=C(/C=C/c1ccc2c(c1)OCO2)NCCS(=O)(=O)N1CCN(c2ccccc2)CC1	?	-29%	?	-15	7.3µM*	10%
COc1cccc(CNC(=O)c2cccc(Br)c2)c1	?	?	1%	4	11%	-27%
CCCn1c(CCC(=O)Nc2cc(OC)cc(OC)c2)nc2cccnc21	23µM*	?	·	·	·	-2%
Cc1ccc(Nc2nc(OC(C(F)(F)F)C(F)(F)F)nc(N3CCOCC3)n2)cc1	15µM*	?	-1%	-80*	-4%	3%
O=C(OCC(COC(=O)c1cccnc1)(COC(=O)c1cccnc1)COC(=O)c1cccnc1)c1cccnc1	-1%	5%	·	·	·	-8%[22.9 µM]
CCOC(=O)c1ccc(S(=O)(=O)N2CCC(C(=O)N3CCN(c4ccccc4OC)CC3)CC2)cc1	-80%	?	?	-85*	?	2%
O=C(NCc1nc2ccccc2[nH]1)C1=C[C@@H](c2ccccc2)C[C@@H](OCCCCO)O1	?	10%	-15%	2	-2%	-4%
O=C(Nc1cc(C(F)(F)F)ccc1Cl)c1noc2c1CCCC2	·	·	·	·	·	-2%
CC(C)C1C(=O)N(Cc2cn(Cc3ccco3)nn2)CCS(=O)(=O)N1Cc1ccc(-c2cccc(N(C)C)c2)cc1 (stereo not drawn)	16µM*	?	-19%	-30	-23%	-37%
Fc1ccc(CNc2nc(-c3ccccc3)cc(C(F)(F)F)n2)cc1	?	21µM*	·	·	·	-16%
CCOc1ccc(NC(=O)C2CCN(c3nc4ccccc4nc3OC)CC2)cc1	·	·	·	·	·	4%
CC(=O)N1c2ccc(S(=O)(=O)NCc3ccccc3Cl)cc2CC1C (stereo not drawn)	7.3µM*	?	0%	19	-2%	2%
CC(=O)NCCCC(=O)N1CCC2(CC1)CC(NC(C)=O)c1ccccc12 (stereo not drawn)	·	·	·	·	·	1%[6.33 µM]
CCN(CC)c1ccc(C2NC(=O)c3ccccc3N2)cc1 (stereo not drawn)	13µM*	7.3µM*	?	39	?	7%
Cc1cc(NC(=O)CSCC(=O)Nc2cc(C(F)(F)F)ccc2N2CCOCC2)no1	4%	-17%	2%	-14	-1%	370%
C#CCN1CCC(C(=O)N(C)Cc2cccc(OC(F)F)c2)CC1	·	·	·	·	·	6%
CCOc1ccc2[nH]c(C(=O)N/N=C/c3ccc(OC)cc3)cc2c1	0.58µM*	0.58µM*	0.92µM*	63	1.3µM*	0%
CN(CCC#N)C(=S)NC(=O)c1ccc(S(=O)(=O)N2CCOCC2)cc1	5%	7%	9%	-12	9%	20%
CCOC(=O)[C@@H]1[C@H]2COc3ccccc3[C@@H]2N2C(=O)N(c3ccc(Cl)cc3)C(=O)[C@@]12C	-22%	-18%	0%	-11	-1%	2%
C=CC[C@H](CC(=O)N(CCO)Cc1ccccc1)C(=O)N[C@@H](C)COC(=O)[C@@H](CC=C)Cc1ccc(F)cc1	?	16µM*	-2%	-20	-8%	11%
CC(C)(C)OC(=O)CNC(=O)c1[nH]cnc1C(=O)NC(c1ccccc1)c1ccccc1	?	23µM*	-15%	?	-5%	-2%
CC(C)CC(=O)NC(=S)Nc1ccc(S(=O)(=O)NC(C)(C)C)cc1	23µM*	?	-15%	-6	-12%	-24%
COc1ccc(-c2n[nH]c(=S)n2/N=C/C=C\c2ccccc2OC)cc1	10µM*	23µM*	-16%	32	-15%	-5%
O=C(CCl)NCCCCCCCCCNC(=O)CCl	6.5µM*	4.6µM*	16µM*	-90*	15µM*	-9%
SMILES	TDP1 cell noCPT	TDP1 cell CPT	HT1080NT lethal	IL-1B inflam inh	HT1080 IDH1KD tx	12-LOX inh
CCN(CC)S(=O)(=O)c1ccc(NC(=O)c2ccccn2)cc1	-25%	-27%	-2%	-5	0%	?
O=C(CSc1nnnn1C1CCCCC1)N1CCOCC1	-11%	?	17%	-20	10%	1%
CCc1ccc(NC(=O)Cn2c(=O)c3cccn3c3ccccc32)cc1	4.1µM*	16µM*	?	-1	?	?
N#C/C(=C/c1ccccc1[N+](=O)[O-])c1nc(C2CC2)cs1	-119%	-2%	-4%	?	2%	-18%
COc1cc(/C=N/NC(=O)c2cc(-c3ccccc3)sc2N)cc(OC)c1OC	16µM*	16µM*	?	-72*	?	0%
CN(C)Cc1nnc(C2CCCN(C(=O)c3cnn4ccccc34)C2)n1C (stereo not drawn)	·	·	·	·	·	15%
CN(Cc1nc2ccccc2c(=O)[nH]1)Cc1nc2ccsc2c(=O)[nH]1	0.92µM*	0.52µM*	0%	30	2%	14%
Cc1ccccc1CCNC(=O)c1ccc(NC(=O)N2CC(C)Sc3ccccc32)cc1 (stereo not drawn)	7.3µM*	18µM*	·	·	·	3%
O=C(NC1CCCCC1)c1nn2c(C(F)(F)F)cc(-c3ccco3)nc2c1Br	-19%	-2%	-9%	0	0%	?
COc1ccc(/C=C/C(=O)C2(O)CCCCC2)cc1	?	?	-6%	-92*	?	?
CS(=O)(=O)c1cnc(NCCCc2ccccn2)nc1C1CCCNC1 (stereo not drawn)	·	·	·	·	·	-14%
Cc1nnc(SCc2ccccc2Cl)c2cc3sccc3n12	?	?	·	·	·	-25%
CNC(=S)c1cc(C(C)(C)C)c(O)c(C(C)(C)C)c1	4%	-21%	1%	-2	-7%	16%
